CHX counter – Cycloheximide Counterscreen for Small Molecule Inhibitors of Shiga Toxin. cell reporter, cycloheximide protein synthesis inhibition counterscreen. max response, %. 300,000 tested, 12% active; in the data active = max response mostly above about 13%, no sharp cut-off; inactive = mostly below about 14%; note: read at 38.3 µM for the half of the compounds with a filed dose; 0% is about no effect
Shiga toxin inh – A qHTS for Small Molecule Inhibitors of Shiga Toxin | Vero cells, Shiga toxin protein synthesis inhibition reporter | 290,000 tested, 9.2% active | AID 2315, 2010 | inhibition, % at 38.7 µM; in the data active = inhibition mostly above about 28%, no sharp cut-off; inactive = mostly below about 43%; note: 0% is about no effect
Pf growth 48h – Primary qHTS for delayed death inhibitors of the malarial parasite plastid, 48 hour incubation; P. falciparum luciferase growth in erythrocytes, 48 h; Potency, µM (titrated, usually from 28.7 µM), inactives show top-dose activity change, negative = inhibition, most hits filed as inhibitors; 310,000 tested, 5.9% active; note: potency is the fitted concentration of half-maximal effect; % is set by controls: 0 for no effect and ±100 for the full control effect
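Here the parasites carry a stable luciferase gene and grow inside erythrocytes in Albumax-based RPMI medium with compound for one erythrocytic cycle. Activity is scored as loss of luminescent signal.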
AMA1 RON2 block – qHTS for Inhibitors of AMA1-RON; Towards Development of Antimalarial Drug Lead: Primary Screen; AlphaScreen AMA1-biotinylated RON2 peptide binding; Plasmodium falciparum AMA1 (3D7) - RON2 peptide interaction; Potency, µM (doses to about 58.2 µM), inactives show at the highest dose activity change, negative = inhibition, actives largely listed as inhibitors; 360,000 tested, 0.2% active; AID 720542, 2013;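 note: potency is the fitted concentration of half-maximal effect; 0% = vehicle wells and -100% = peptide control; nearly all actives have a fitted effect of over 45% in size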
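AMA1 (3D7) with his tag at 25 nM final met compounds first, then biotinylated RON2 peptide at 25 nM; detection used donor plus acceptor beads, 10 µg/mL apiece, read by AlphaScreen after 30 min at room temperature.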
Pf growth 96h – Primary qHTS for delayed death inhibitors of the malarial parasite plastid, 96 hour incubation; 320,000 tested, 6.9% active; Potency, µM (series often up to 28.7 µM), without a hit: at the top dose activity change, negative = inhibition, hits mostly inhibitors; P. falciparum luciferase reporter growth, 96 h; AID 504834, 2011; note: potency is the fitted concentration of half-maximal effect; % is set by controls: 0 for no effect and ±100 for the full control effect
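Two-generation exposure (96 h) targets delayed-death phenotype. Reporter parasites carrying integrated firefly luciferase, in red cells at 2% hematocrit and 0.05% parasitemia final, kept at 37 C, 5% CO2; luminescence loss indicates inhibition.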
HCV inhibitor – qHTS Assay for Inhibitors of Hepatitis C Virus (HCV); Huh7.5.1 HCVcc-Cre infection, luciferase reporter, 44 h; Potency, µM (titrated, usually from 41.8 µM), for inactives: at the highest dose activity change, negative = inhibition, usual class: inhibitors; 340,000 tested, 3.4% active; AID 651820, 2012; note: potency is the fitted concentration of half-maximal effect; % is set by controls: 0 for no effect and ±100 for the full control effect
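After 44 h co-culture of compound, cells and HCVcc-Cre (~0.5 moi), substrate is added for 15 min at room temperature and luciferase measured over 15 sec. Cells were seeded at 1,000/well and pre-cultured 4 h.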
* hit, by the source's call; i = inactive; ? = inconclusive; · = not tested or not shown; + = active, no number; [ ] = dose if it differs, or a comment. Most compounds without a hit are left out; they make up all but 21% or so of the library. Unless noted, calls come from the whole dose curve; as a rule, active = well fitted curve in the direction sought with a large enough effect; inconclusive = small, poorly fitted or top-dose-only effect, or another doubt; inactive = no such curve, though single readings can be large; an effect the other way counts as inactive or inconclusive.

SMILES	CHX counter	Shiga toxin inh	Pf growth 48h	AMA1 RON2 block	Pf growth 96h	HCV inhibitor
O=C(CSc1n[nH]c(=O)n1C1CC1)c1ccc2c(c1)OCCO2	37.3*	57.1*	0.7%	-1.4%	-7.9%	14.4%
CCC(C)c1ccc(NC(=O)c2cccs2)cc1 (stereo not drawn)	30.5*	58.7*	·	9.9%	?	-18.8%
OC(COc1c(F)cc(Br)cc1F)CN1CCc2ccccc2C1 (stereo not drawn)	3.1	11.9	-1.0%	0.0%	?	2.1%
Cc1ccc(Nc2nc(N)nc(N)c2N=O)cc1Cl	·	·	·	36.8%	·	·
O=C(NS(=O)(=O)c1ccc2ccc(S(=O)(=O)NCCSc3ccccc3)cc2c1)c1cccc2ccccc12	·	·	·	2.8%	·	·
Cc1cc(=O)n2cc(-c3ccccc3)nc2[nH]1	22.2*	0.0	18.5%	10.3%	16.7%	7.1%
Cc1cc(C)c(S(=O)(=O)N(C2=NCCS2)S(=O)(=O)c2c(C)cc(C)cc2C)c(C)c1	-2.1	3.1	14.7µM*	2.8%	?	4.1%
CC[C@H](C)[C@H](N)C(=O)N[C@H](C(=O)N[C@@H](CO)C(=O)N[C@@H](C)C(=O)N[C@H](C(=O)N[C@H](C(=O)NCC(=O)N[C@H](C(=O)N[C@@H](CC(C)C)C(=O)O)[C@@H](C)CC)C(C)C)C(C)C)[C@@H](C)CC	-1.4	-5.4	·	·	·	·
CC(C)CNC(=O)c1ccc(NC(=O)c2cccs2)cc1	26.8*	62.2*	46.2%	-6.2%	11.0%	-16.6%
COc1cc(/C=N/NC(=O)C2COc3ccccc3O2)ccc1O (stereo not drawn)	-3.9	19.8	37.4%	19.6%	5.0%	5.9%
COc1ccc(C(=O)OCC(=O)c2ccc(C3CCCCC3)cc2)cc1	13.2*	7.5	5.2%	-24.6%	28.9%	?
C[C@]12C(=O)N(c3ccc(Br)cc3)C(=O)N1[C@H]1c3ccccc3OC[C@@H]1[C@H]2c1ccccc1	·	·	·	-3.4%	·	8.0%
O=C(NCc1nnc(SCC(=O)N2CCCC2)o1)c1c(F)cccc1Cl	-4.2	-28.6	-7.1%	22.1%	78.6%	13.3%
O=C(CN1CCN(c2ccccc2O)CC1)Nc1cc([N+](=O)[O-])ccc1Cl	-1.1	-0.7	9.28µM*	8.6%	?	-10.7%
O=C(NCC(=O)N1CCCC1)NN=Cc1ccccc1O	·	·	·	126.3%	·	·
O=C(CSc1nnc(NC(=O)c2ccccc2F)s1)NCc1ccco1	34.5*	79.2*	118.4%	13.1%	173.9%	-29.9%
C/C(=N/Nc1ccnc2cc(Cl)ccc12)c1ccc(O)cc1	·	·	0.329µM*	0.0%	0.294µM*	?
Cc1ccc(NC(=O)OC(C)N2CCCCC2)cc1NC(=O)OC(C)N1CCCCC1 (stereo not drawn)	·	·	·	0.0%	·	25.1µM*
FC(F)(F)c1ccccc1/C=N/n1c(COc2ccccc2)n[nH]c1=S	-1.5	11.0	-0.7%	61.9%	17.1%	0.5%
COc1cc(C)ccc1OCc1cc(C(=O)NCCN2CCOCC2)no1	67.1*	76.5*	23.9%	2.4%	-13.3%	-19.5%
COc1cc(/C=N/Nc2ccc(F)cc2F)cc(OC)c1O	13.4	-27.0	-1.4%	-29.7%	?	2.2%
O=C(Cn1cnc2ccccc21)Nc1ccc(SC(F)F)cc1	10.6	15.5	-24.6%	1.8%	-6.4%	8.91µM*
CCOC(=O)c1sc(NNC(=O)c2ccc(C)cc2)nc1C	11.8	22.8	?	51.4%	-8.0%	-17.7%
OC1CCCN(c2c3c(nc4cc(-c5cccc(F)c5)nn24)CCCC3)C1 (stereo not drawn)	56.5*	79.7*	?	18.7%	?	6.31µM*
O=C(Nc1cc(S(=O)(=O)N2CCOCC2)ccc1N1CCCCC1)c1ccccc1Br	·	·	·	7.8%	·	?
SMILES	CHX counter	Shiga toxin inh	Pf growth 48h	AMA1 RON2 block	Pf growth 96h	HCV inhibitor
O=C(C#Cc1ccccc1)Nc1cccc(F)c1	59.6*	127.9*	?	16.5%	378.7%	?
CCc1cccc(NC(=O)Nc2cccs2)c1	28.2*	+	?	-0.9%	?	?
O=C(CCc1nnc(CCc2ccccc2)o1)NC(c1cccnc1)C(F)(F)F (stereo not drawn)	1.2	18.2	22.9%	5.4%	11.9%	5.3%
COc1ccc(/C=C2/SC(=S)N(CC(=O)O)C2=O)cc1OCc1ccc(Cl)cc1	32.5*	41.8*	?	-12.4%	-9.6%	-0.1%
Cc1ccc(C)c(-c2ccc(=O)n(Cc3c(F)cccc3Cl)n2)c1	15.9	28.1	-21.5%	7.2%	?	?
CC(=O)N1CCN(C(=O)CNC(=O)c2ccc(C)s2)CC1	·	·	·	7.3%	·	21.4%
Cc1cccc(NC(=S)N2CCCCCC2)c1	8.0*	21.3	44.6%	1.6%	47.4%	17.3%
Clc1ccccc1-c1nc(-c2ccncc2)no1	26.3*	97.4*	135.8%	18.4%	165.9%	14.5%
CC(C)(C)NC(=O)C(c1ccncc1)n1c(-c2ccc(C(F)(F)F)cc2)nc2ccccc21 (stereo not drawn)	·	·	·	-10.8%	·	·
C/C(=N\NC(=O)NC1CCCCC1)c1ccc(Cl)s1	-2.3	4.6	?	-0.3%	?	3.16µM*
Clc1ccc(CN=C2Nc3ccccc3CS2)cc1	33.7*	64.1*	209.1%	2.1%	i	-5.2%
Cc1ccc(NC(=O)Nc2nnc(Cc3ccc(F)cc3)s2)cc1	16.1	41.8*	-24.5%	8.8%	?	1.3%
Cn1c(-c2c(N)n(CCc3ccccc3)c3nc4ccccc4nc23)nc2ccccc21	-1.4	12.0	·	120.8%	5.22µM*	?
CC(C)NC(=S)NC(=O)c1ccc(-c2ccccc2)cc1	11.2	25.6*	?	-8.7%	22.4%	14.1µM*
O=C(OCC(=O)N1CCCc2ccccc21)c1ccccc1NCCO	·	·	?	11.2%	7.0%	-13.8%
O=C(CCc1nc2ccccc2s1)N1CCN(c2ccccc2)CC1	-2.6	-6.9	-11.2%	-10.4%	14.1%	2.9%
Cc1ccc(Cn2c(C(C)Nc3nc(-c4ccc(F)cc4)cs3)nc3cc(C(=O)NCCCO)ccc32)cc1 (stereo not drawn)	·	·	·	51.4%	·	?
COc1cc(OC)c2ccc(=O)oc2c1C(CC(=O)N1CCCC1)c1ccc2c(c1)OCO2 (stereo not drawn)	-6.3	-4.8	9.28µM*	-4.7%	?	2.9%

Source: PubChem
